About 83,000 compounds went through this panel and 20% of them were active in at least one assay; those are over-represented in the sample as a whole.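 Testing used 96-well plates and a 48-hour single-concentration exposure. Example: -40 means 40% of the starting cells died.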 Values without a mark were called inactive. Active and inactive are the calls of the source. How the source made its calls: active means growth percent below 10; inactive means the rest.
These compounds were tested on NCI-H460 lung (assay: NCI-60 one-dose screen, 48 h (100 = growth as untreated, 0 = no growth, -100 = all killed)). Details: 10 µM unless noted.
With CCCC[C@H](NC(=O)[C@H]1CCCN1C)C(=O)N(C)[C@H](C[C@@H](OC(C)=O)c1nc(C(=O)N[C@@H](Cc2ccccc2)C[C@H](C)C(=O)OCC)cs1)C(C)C the growth was 7.53% (active).
For COc1ccc2c(c1)c(-c1nc(-c3c[nH]c4ncccc34)cs1)cn2CCCCN1CCCCC1, the growth was -69.8% (active).
With COC(=O)[C@H](Cc1ccccc1)NC(=O)c1csc([C@@H](C[C@H](C(C)C)N(C)C(=O)[C@@H](NC(=O)[C@H]2CCCN2C)C2CC2)OC(C)=O)n1 the growth was 4.53% (active).
In the case of C[C@]12CC[C@H]3[C@@H](CC[C@]4(O)C[C@@H](O[C@@H]5O[C@H](CO)[C@@H](O[C@@H]6OC[C@@H](O)[C@H](O)[C@H]6O)[C@H](O)[C@H]5O)CC[C@]34C=O)[C@@]1(O)CC[C@@H]2C1=CC(=O)OC1, the growth is reported as -9.57% (active).
Compound c1cc2c(c3c1CCNC3)OCO2 has a growth of 114%.
For Fc1ccc2c(c1)c(-c1nc(-c3c[nH]c4ncccc34)cs1)cn2CCCCN1CCCCC1, the growth was -80% (active).
O=C(Nc1ccncc1F)c1cn(CC2CC2)c2ccccc12 gave a growth of 101%.
Work on COP(=S)(N1CC1)N1CC1 yielded a growth of 107%.
With C/C=C(\C)C(=O)O[C@@H]1C(O)[C@H]2OC(COC(=O)CCC(=O)CCCCCC[C@H](CCCCC)O[C@@H]3OC(C)[C@H](OC(C)=O)C(O)[C@H]3O2)[C@H]1OC(=O)/C=C/c1ccccc1 (some centres undefined) the growth was 15.9%.
In the case of CCc1ccccc1[C@@H]1C[C@]2(C)CCO[C@@H]2OO1, the growth is reported as 107%.
For CC(=O)O[C@H](C[C@H](C(C)C)N(C)C(=O)[C@@H](NC(=O)[C@H]1CCCCN1C)C(C)(C)C)c1nc(C(=O)N[C@@H](Cc2ccccc2)C[C@H](C)C(=O)O)cs1, the growth was 4.25% (active).
COc1ccc(C(=O)c2cc(OC)c(OC)c(OC)c2)cc1OC(C)=O was tested, and the growth was 7.92% (active).
In the case of COc1ccc(N(CC(=O)NCCC[Te]c2ccccc2)C(=O)CNC(=O)OC(C)(C)C)cc1, the growth is reported as -23.9% (active).
For COC(=O)[C@@H](C)C[C@H](Cc1ccccc1)NC(=O)c1csc([C@@H](C[C@H](C(C)C)N(C)C(=O)[C@@H](NC(=O)[C@H]2CCCCN2C)C(C)C)OC(C)=O)n1, the growth was 2.4% (active).
CC[C@H](C)[C@@H]1OC(=O)C(C)(C)[C@H](O)[C@H](Cc2ccccc2)OC(=O)[C@H](C(C)C)OC(=O)[C@@H](NC(=O)c2cccc(NC=O)c2O)[C@@H](C)OC1=O gave a growth of 19%.
NC(=O)CNc1ccc([As]=[As]c2ccc(NCC(N)=O)cc2)cc1 (centres undefined) gave a growth of 83.2%.
In the case of Fc1ccc2c(c1)c(-c1nc(-c3c[nH]c4ncccc34)cs1)cn2CCN1CCOCC1, the growth is reported as 59.8%.
Work on O=C([O][Hg][CH2]C1COCC([CH2][Hg][O]C(=O)c2ccccc2)O1)c1ccccc1 (centres undefined) yielded a growth of 106%.
O=[N+]([O-])CC(c1ccccc1Cl)c1c(-c2ccccc2)[nH]c2ccccc12 (centres undefined) gave a growth of 22.9%.
Work on CCn1c2ccccc2c2cc(C(=O)c3cccc4c3CCCN4)ccc21 yielded a growth of 101%.
In the case of COc1ccc(/C(C)=C(\c2ccc(OCCN3CCOCC3)cc2)c2ccc(OC(=O)Cc3ccccc3)cc2)cc1, the growth is reported as 110%.
Cc1cc(N(CCCl)CCCl)ccc1C=Nc1ccc(-c2csc(Cc3ccccc3)n2)cc1 showed a growth of 25.5%.
For Cc1ccc2c(C(C[N+](=O)[O-])c3cccs3)c(-c3ccccc3)[nH]c2c1 (centres undefined), the growth was 11.3%.
In the case of O=C(CC1(O)C(=O)N(Cc2ccccc2)c2ccc(Cl)cc21)c1ccc(C(=O)NCC2CCC3(CC2)OOC2(CCCCC2)OO3)cc1 (centres undefined), the growth is reported as -47.2% (active).
In the case of CCOC(=O)CCC(NC(=O)C(Cc1ccc(N(CCCl)CCCl)cc1)NC=O)C(=O)OCC (centres undefined), the growth is reported as 8.71% (active).
With COC(=O)[C@@H](C)C[C@H](Cc1ccccc1)NC(=O)c1csc([C@@H](C[C@H](C(C)C)N(C)C(=O)[C@@H](NC(=O)C23CC(NC(C)=O)(C2)C3)C2CC2)OC(C)=O)n1 the growth was 36.6%.
Compound COC(=O)[C@]12CCC(C)(C)C[C@H]1[C@H]1C(=O)C[C@@H]3[C@@]4(C)C[C@@]5(CC(C)(C)[C@@H]4CC[C@@]3(C)[C@]1(C)CC2)OO[C@@](C)(C(F)(F)F)O5 has a growth of 101%.
CNC(=O)Oc1ccc(N(C)C)cc1C(C)C showed a growth of 107%.
For COc1ccc(/C=C\c2cc(OC)c(OC)c(OC)c2)cc1OCC(=O)Nc1nc2ccc(C(F)(F)F)cc2s1, the growth was 7.6% (active).

— PubChem BioAssay (NCI)
